For four compounds, composite z-score and z-score results are on record in PubChem BioAssay.

Calls of active or inactive are those of the source. Unless noted, the rule behind the calls is not given here.

Experiment [1] concerns Wnt5a (protein binding on small-molecule microarray). Put plainly: Wnt5a binders on small-molecule microarray, primary screen, biophysical, 635/667 nm fluorescence (AID 1142).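 Note: fluorescence read at 667 nm with signal to noise per printed feature.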 The conditions noted are these: 635 nm fluorescence, higher = more signal.
The nature of experiment [2]: cell viability in Huh7 cells, primary screen, cytotoxicity control for HCV replication inhibitor project, CellTiter-Glo luminescence, basal, 48 h (AID 1143).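 Note: Huh7 hepatoma cells carrying a hepatitis C replication reporter with no stimulus; test concentration not given here.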 The settings on record: Huh7 HCV replicon, higher = more signal, called active from +8 up or from −8 down.
Experiment [3] can be described thus: P. aeruginosa biofilm formation inhibitors, primary screen, PAO1 strain, BacTiter-Glo luminescence, LB-PBS (AID 1144). The conditions noted are these: 12 h, higher = more signal.
The nature of experiment [4]: CREB reporter modulators without forskolin, primary screen, cell-based, PC12, CRE-LacZ reporter, unstimulated (AID 1145). The settings on record: no forskolin, luminescence, 4.5 h, higher = more signal, called active from +8 up or from −8 down.
The nature of experiment [5]: CREB reporter modulators under forskolin, primary screen, cell-based, PC12, CRE-LacZ reporter, forskolin-stimulated (AID 1146).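 Note: PC12 cells with 6xCRE LacZ reporter stimulated by forskolin 10 µM; beta-galactosidase reporter signal reflecting CREB driven transcription.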 The settings on record: luminescence, 4.5 h, higher = more signal, called active from +8 up or from −8 down.
The target in experiment [6] is Streptavidin (Streptomyces avidinii) (UniProt P22629). Description: streptavidin binders on small-molecule microarray, primary screen, artefact control for SMM compound annotation, biophysical, 635/667 nm fluorescence (AID 1147).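 Note: signal reflects streptavidin binding to arrayed compounds as a control protein.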 The settings on record: streptavidin binding, higher = more signal.
Streptavidin (Streptomyces avidinii), sequence (P22629 whole entry, looked up): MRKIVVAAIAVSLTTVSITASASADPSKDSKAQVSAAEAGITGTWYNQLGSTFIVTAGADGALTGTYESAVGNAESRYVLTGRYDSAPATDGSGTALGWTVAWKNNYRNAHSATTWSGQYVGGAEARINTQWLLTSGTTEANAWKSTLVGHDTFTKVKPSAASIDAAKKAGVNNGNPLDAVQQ
Experiment [7] in a line: small-molecule binders of probe aInhba, primary screen, biochemical, small-molecule microarray, 635/667 nm fluorescence (AID 1148).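 Note: score merges 667nm spot fluorescence with signal-to-noise for antibody binding to printed compounds.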 The conditions noted are these: higher = more signal.
Experiment [8] concerns the target Torsin-1A (Homo sapiens) (UniProt O14656). Description: torsin A binders from cell lysate, primary screen, small-molecule microarray, wild-type, 635/667 nm (AID 1149). The conditions noted are these: COS7 hTOR1A-WT lysate, 635 nm fluorescence, higher = more signal.
The target is the same in experiment [9]. Description: small-molecule binders of mutant TOR1A in lysate, primary screen, cell lysate, small-molecule microarray, COS7 lysate, 635/667 nm fluorescence (AID 1150).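 Note: score pools 667 nm emission and signal to noise measuring lysate protein binding.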 The settings on record: COS7 hTOR1A mutant lysate, 635 nm fluorescence, higher = more signal.
Experiment [10] concerns Sonic hedgehog protein (Shh). Put plainly: small-molecule binders of Shh protein, primary screen, biochemical, small-molecule microarray, 635/667 nm fluorescence (AID 1151).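 Note: Shh protein binding to compounds spotted on small-molecule microarray slides; score combines spot fluorescence intensity with signal-to-noise across triplicate slides.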 The settings on record: small-molecule microarray binding, 635 nm fluorescence; higher = more signal.
Experiment [11] is described as follows: E. coli DRC41 culture turbidity changes, primary screen, E. coli filamentation inducer project, strain DRC41, OD650, 48 h (AID 1152).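 Note: E. coli MC1000 strain DRC41 lacking acrAB efflux pump and sulA.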 The settings on record: E. coli DRC41 (acrAB sulA), higher = more signal, called active from +8 up or from −8 down.
Experiment [12] is described as follows: small-molecule binders of probe aLefty1, primary screen, biochemical, small-molecule microarray, 635/667 nm fluorescence (AID 1153).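 Note: score merges spot fluorescence with signal-to-noise ratio from the scanned slide images.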 The settings on record: higher = more signal.
Experiment [13] in a line: PSAC antagonists in infected red cells, primary screen, cell-based, P. falciparum Indochina, OD700, 1 h (AID 1154). The conditions noted are these: P. falciparum Indochina infected RBC osmotic lysis, higher = more signal, called active from +8 up or from −8 down.
Experiment [14] in a line: PSAC antagonists in infected red cells, primary screen, cell-based, P. falciparum Indochina, OD700, 2 h (AID 1155).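 Note: lysis reports solute entry through the parasite surface anion channel PSAC; channel blockers reduce lysis of infected cells.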 The conditions noted are these: P. falciparum Indochina infected erythrocytes, osmotic lysis OD700; higher = more signal, called active from +8 up or from −8 down.
Experiment [15] in a line: osmotic lysis modulators in infected erythrocytes, primary screen, PSAC antagonist project, cell-based, P. falciparum Indochina, OD700, 3 h (AID 1156). The conditions noted are these: higher = more signal, called active from +8 up or from −8 down.
Experiment [16] is described as follows: PSAC antagonists in infected red cells, primary screen, cell-based, P. falciparum Indochina, OD700, 18 h (AID 1157). The settings on record: P. falciparum Indochina infected erythrocytes, osmotic lysis OD700, 18 h; higher = more signal, called active from +8 up or from −8 down.
Experiment [17] in a line: modulators of S6 phosphorylation in cells, primary screen, cell-based, A549, cytoblot, luminescence, serum-stimulated (AID 1158).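 Note: serum-stimulated A549 lung adenocarcinoma cells; signal is phosphorylated S6 detected by cytoblot immunostaining with HRP secondary.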 The conditions noted are these: A549 phospho-S6 cytoblot, 5 h, higher = more signal.
Experiment [18] addresses NADPH oxidase 2 (Homo sapiens) (UniProt P04839). Description: NOX2-dependent H2O2 signal modulators, primary screen, NOX inhibitor project, cell-based, HEK293-NOX2, PMA-stimulated, Amplex Red fluorescence (AID 1159). Note: test concentration not given here. The conditions noted are these: 45 min, higher = more signal, called active from +8 up or from −8 down.
Experiment [19] addresses NADPH oxidase 4 (Homo sapiens) (UniProt Q9NPH5). Put plainly: NOX4-dependent H2O2 signal modulators, primary screen, NOX inhibitor project, cell-based, HEK293-NOX4, tetracycline-induced, Amplex Red fluorescence (AID 1160). The conditions noted are these: 45 min, higher = more signal, called active from +8 up or from −8 down.
The target in experiment [20] is NADPH oxidase 5 (Homo sapiens) (UniProt Q96PH1). Description: NOX5-dependent H2O2 signal modulators, primary screen, NOX inhibitor project, cell-based, HEK293-NOX5, Amplex Red fluorescence (AID 1161). The settings on record: HEK293-NOX5, ionomycin, 45 min, higher = more signal.
NADPH oxidase 5 (Homo sapiens), sequence (Q96PH1 whole entry, looked up): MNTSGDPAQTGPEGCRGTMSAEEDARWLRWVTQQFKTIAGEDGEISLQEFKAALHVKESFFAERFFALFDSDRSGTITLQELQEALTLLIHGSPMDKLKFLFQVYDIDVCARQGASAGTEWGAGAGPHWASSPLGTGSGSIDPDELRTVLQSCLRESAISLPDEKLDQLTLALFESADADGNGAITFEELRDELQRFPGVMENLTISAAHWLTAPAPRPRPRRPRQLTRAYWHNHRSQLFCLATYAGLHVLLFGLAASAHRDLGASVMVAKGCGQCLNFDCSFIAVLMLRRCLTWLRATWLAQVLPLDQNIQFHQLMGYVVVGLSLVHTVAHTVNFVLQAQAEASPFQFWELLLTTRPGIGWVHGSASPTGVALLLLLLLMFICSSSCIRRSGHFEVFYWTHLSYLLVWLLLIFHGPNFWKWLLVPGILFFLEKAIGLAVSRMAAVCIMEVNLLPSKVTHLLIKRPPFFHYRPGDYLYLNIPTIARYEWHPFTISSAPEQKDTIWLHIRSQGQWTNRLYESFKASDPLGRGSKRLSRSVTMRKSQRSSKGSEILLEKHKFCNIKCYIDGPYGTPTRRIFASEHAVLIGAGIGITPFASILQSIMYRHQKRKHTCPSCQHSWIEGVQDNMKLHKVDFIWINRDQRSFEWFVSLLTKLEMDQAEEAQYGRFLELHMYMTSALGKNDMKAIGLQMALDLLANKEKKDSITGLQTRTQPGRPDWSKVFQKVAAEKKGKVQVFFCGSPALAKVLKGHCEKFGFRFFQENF

Torsin-1A (Homo sapiens), sequence (O14656 whole entry, looked up): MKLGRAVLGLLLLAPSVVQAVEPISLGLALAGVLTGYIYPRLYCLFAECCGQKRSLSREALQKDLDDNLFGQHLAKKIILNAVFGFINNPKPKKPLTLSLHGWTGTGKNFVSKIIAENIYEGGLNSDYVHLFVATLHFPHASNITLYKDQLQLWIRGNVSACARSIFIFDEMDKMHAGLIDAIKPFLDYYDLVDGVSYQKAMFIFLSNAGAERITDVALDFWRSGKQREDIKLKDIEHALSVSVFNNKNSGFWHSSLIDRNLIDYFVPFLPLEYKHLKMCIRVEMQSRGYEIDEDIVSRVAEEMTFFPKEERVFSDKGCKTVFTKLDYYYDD
NADPH oxidase 4 (Homo sapiens), sequence (Q9NPH5 whole entry, looked up): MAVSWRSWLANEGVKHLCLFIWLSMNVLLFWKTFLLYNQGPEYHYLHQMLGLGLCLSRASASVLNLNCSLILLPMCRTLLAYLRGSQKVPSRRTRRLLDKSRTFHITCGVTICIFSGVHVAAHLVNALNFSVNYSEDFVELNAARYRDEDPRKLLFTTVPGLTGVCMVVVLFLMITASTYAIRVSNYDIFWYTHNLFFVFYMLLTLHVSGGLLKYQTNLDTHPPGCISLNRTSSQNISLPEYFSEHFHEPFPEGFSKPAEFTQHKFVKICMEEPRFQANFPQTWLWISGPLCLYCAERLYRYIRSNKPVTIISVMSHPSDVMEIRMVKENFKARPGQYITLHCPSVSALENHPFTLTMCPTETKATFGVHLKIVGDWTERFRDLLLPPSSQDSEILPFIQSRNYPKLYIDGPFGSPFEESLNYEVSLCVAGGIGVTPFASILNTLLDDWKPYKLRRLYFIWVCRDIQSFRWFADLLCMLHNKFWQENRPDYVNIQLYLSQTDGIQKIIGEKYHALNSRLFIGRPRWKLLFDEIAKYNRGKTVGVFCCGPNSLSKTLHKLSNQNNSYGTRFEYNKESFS
NADPH oxidase 2 (Homo sapiens), sequence (P04839 whole entry, looked up): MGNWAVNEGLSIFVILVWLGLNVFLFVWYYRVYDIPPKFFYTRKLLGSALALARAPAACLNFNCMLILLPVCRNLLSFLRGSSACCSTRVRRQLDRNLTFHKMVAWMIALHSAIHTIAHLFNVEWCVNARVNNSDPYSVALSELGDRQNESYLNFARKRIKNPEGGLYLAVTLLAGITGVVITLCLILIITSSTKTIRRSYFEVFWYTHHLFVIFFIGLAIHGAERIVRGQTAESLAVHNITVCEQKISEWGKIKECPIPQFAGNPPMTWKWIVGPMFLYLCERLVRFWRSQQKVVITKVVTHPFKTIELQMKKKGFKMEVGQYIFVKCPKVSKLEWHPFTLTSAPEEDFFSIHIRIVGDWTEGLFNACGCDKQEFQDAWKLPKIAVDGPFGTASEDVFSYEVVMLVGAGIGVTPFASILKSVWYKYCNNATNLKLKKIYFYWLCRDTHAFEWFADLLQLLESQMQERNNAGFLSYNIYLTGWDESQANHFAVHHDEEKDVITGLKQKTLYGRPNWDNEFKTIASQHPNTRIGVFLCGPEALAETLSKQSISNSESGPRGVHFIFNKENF

As for `CN1C(=O)C2C=CC(C(O)COCc3ccccc3)N(N(c3ccccc3)c3ccccc3)C2C1=O` (stereo not given), the composite z-score is 0.124 in [1]; 0.369 in experiment [6]; 0.0464 in [7]; 0.346 with Torsin-1A (Homo sapiens) [8]; 0.231 with Torsin-1A (Homo sapiens) [9]; -0.386 in [10]. In addition, in experiment [12], the composite z-score worked out at 0.479. Besides, the z-score was -0.423 (inactive) in experiment [2]; -0.761 (inactive) in [3]; -0.326 (inactive) in experiment [4]; -0.637 (inactive) in [5]; -0.339 (inactive) in experiment [11]; 3.65 (inactive) in [13]. The z-score in [14] is 1.49 (inactive); in experiment [15], 0.361 (inactive); in experiment [16], 1.07 (inactive); in experiment [17], -0.849; in [18], 1.58 (inactive); in experiment [19] it was -4.42 (inactive). The compound also came in with a z-score in experiment [20] of 0.262.

As for `CC(C)N1C(=O)C[C@@](C(=O)NCCCN(C)C)(c2ccc([N+](=O)[O-])cc2)[C@H]1c1ccc(CO)cc1`, the composite z-score in experiment [1] was -0.0942; in experiment [6] it was -0.36; in experiment [7] it was -0.157; in the experiment with Torsin-1A (Homo sapiens) [8] it was -0.0639; in the experiment with Torsin-1A (Homo sapiens) [9], 0.46; in experiment [10], 0.249. The same compound had a composite z-score in [12] of 0.0129. Besides, the z-score in [2] was -1.38 (inactive); in experiment [3], 0.574 (inactive); in experiment [4] it was 0.764 (inactive); in experiment [5], 0.0255 (inactive); in experiment [11], -0.898 (inactive); in experiment [13] it was 3.55 (inactive). Also, the z-score is 1.1 (inactive) in experiment [14]; 1.82 (inactive) in [15]; 0.891 (inactive) in experiment [16]; 0.23 in experiment [17]; 0.778 (inactive) in experiment [18]; 0.334 (inactive) in experiment [19]. Also, the z-score in experiment [20] is -0.00257.

For `C=CCNC(=O)[C@@H]1[C@H]2C(=O)O[C@H](c3ccccc3)[C@H](c3ccccc3)N2[C@H](c2ccc(O)cc2)[C@@]12C(=O)N(C(=O)OCCOC)c1ccc(C#CC3(O)CCCCCC3)cc12`, the composite z-score was -1.3 in experiment [1]; -1.23 in [6]; -0.204 in experiment [7]; -1.68 in the experiment with Torsin-1A (Homo sapiens) [8]; -1.47 in the experiment with Torsin-1A (Homo sapiens) [9]; -0.382 in [10]. Also, the composite z-score in experiment [12] was -0.639. The z-score is -1.16 (inactive) in [2]; -0.53 (inactive) in [3]; -1.28 (inactive) in [4]; 0.142 (inactive) in experiment [5]; 2.23 (inactive) in experiment [11]; 0.776 (inactive) in [13]. In addition, the z-score in experiment [14] was -0.353 (inactive); in [15], 0.469 (inactive); in experiment [16], 0.682 (inactive); in experiment [17], 0.305; in experiment [18], -0.00516 (inactive); in experiment [19], 0.395 (inactive). This compound registered a z-score in experiment [20] of 0.849.

Consider `Cc1cc(C)c(C(O)C2C=CC3C(=O)NC(=O)C3N2Nc2ccc(Cl)cc2Cl)c(C)c1` (stereo not given), for which the composite z-score in [1] was 0.0976; in [6], 1.64; in experiment [7], 0.249; with Torsin-1A (Homo sapiens) [8], 0.148; in the experiment with Torsin-1A (Homo sapiens) [9] it was 0.697; in [10], -0.684. The same compound gave a composite z-score in experiment [12] of 0.479. Besides, the z-score in experiment [2] was -0.943 (inactive); in experiment [3] it was -0.882 (inactive); in experiment [4] it was -0.329 (inactive); in [5], -0.496 (inactive); in experiment [11], -2.38 (inactive); in [13], 3.38 (inactive). Moreover, the z-score is 1.18 (inactive) in experiment [14]; -1.55 (inactive) in experiment [15]; 0.876 (inactive) in experiment [16]; -0.919 in [17]; 0.614 (inactive) in experiment [18]; -4.94 (inactive) in [19]. For the same compound, in experiment [20], the z-score is -1.3.
